Bioassay records: PubChem BioAssay, Johns Hopkins Ion Channel Center
CHT PAM = human CHT allosteric activation; B-score at 10 µM; AID 488977; 310,000 tested, 0.49% active; Q9GZV3; CHT-expressing cells, membrane potential dye, choline EC20; hits give high values; LV-AA mutant CHT in HEK293 cells;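 active = initial fluorescence not abnormally high and integrated response B-score, plate-corrected, over 3 SD above library mean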
ANO1 activ = activates or potentiates the mouse TMEM16A chloride channel | Q8BHY3 | HEK293 TMEM16A/YFP-H148Q/I152L, iodide quench fluorescence; hits give low values | B-score at 10 µM | 340,000 tested, 0.3% active;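 active = fluorescence-ratio B-score plate-corrected deviation score at least 3 library SD below zero, with starting fluorescence score within 5 deviations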;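 also: channel opened by trigger with iodide after compound preincubation; score built on the fluorescence ratio of max minus min over baseline; more negative score means more quench and so TMEM16A activation or potentiation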
TMEM16A inh = mouse TMEM16A channel inhibition, primary screen; Q8BHY3; HEK293 TMEM16A/YFP iodide influx fluorescence, ionomycin; normalized B-score (activity score, 25-100; higher = stronger inhibition) at 10 µM; 310,000 tested, 1.2% active;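 active = ratio plate-corrected score three or more library SD toward inhibition, starting fluorescence score within five deviations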;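 also: score derived from kinetic fluorescence span divided by baseline fluorescence per well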
CHT inh = inhibitors of human choline transporter CHT; Q9GZV3; CHT-expressing cells, membrane potential dye, choline response; hits give low values; B-score at 10 µM; 310,000 tested, 0.86% active;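 active = B-score over 3 SD under the library average, and starting fluorescence ratio not unusually high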;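 also: choline stimulus applied at its EC90 after an EC20 pre-addition; B-score computed on integrated fluorescence ratio after choline addition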
CHT block conf = human CHT inhibition, confirmatory screen | CHT activity remaining % of control (hits give low values), % at 10 µM | AID 493221 | shares compounds with CHT inh | CHT-expressing cells, choline membrane potential dye; LV-to-AA substituted CHT, HEK293 cells | 2,400 tested, 70% active;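 active = choline transporter activity left, mean of duplicates at 10 µM, below buffer-only control mean minus 3 SD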;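 also: depolarization triggered by choline at its EC90 following an EC20 pre-addition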
HEK293 CHT ctr = counter-screen for CHT inhibitors: effect in parental HEK293 cells; shares compounds with CHT inh; membrane potential ratio readout (active if shifted either direction beyond buffer ±3SD; no single direction) at 10 µM; 2,400 tested, 4% active; membrane potential dye, choline response; active = decrease or increase beyond buffer ±3SD;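 also: parental cells lack the transporter so any hit is non-specific; ratio is peak minus trough fluorescence over baseline after EC90 choline challenge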
Numbers stand for hits. Rows were chosen to be rich in hits. Some 2.4% of all compounds tested hit in one or more screens of this group.

How did CC(=O)N1N=C(c2ccc(Cl)cc2)CC1c1ccco1 (stereo not given) do in these assays?
CHT PAM: inactive; ANO1 activ: inactive; TMEM16A inh: inactive; CHT inh: inactive

What do the screens show for `CCN(CC)CCN(C(=O)c1c(F)cccc1F)c1nc2cc(C)cc(C)c2s1`?
CHT PAM: inactive; ANO1 activ: inactive; TMEM16A inh: inactive; CHT inh: inactive

Results for CCOC(=O)N1CCN(CCC(=O)Nc2cc(C)ccc2OC)CC1 ?
CHT PAM: inactive; ANO1 activ: inactive; TMEM16A inh: inactive; CHT inh: inactive

How did CC1=NNC(=O)/C1=C\c1cn(-c2ccccc2)nc1-c1cccs1 do in these assays?
CHT PAM: inactive; ANO1 activ: inactive; TMEM16A inh: inactive; CHT inh: inactive

Results for CCCCC(CC)C(=O)NCc1ccccc1OC (stereo not given) ?
CHT PAM: inactive; ANO1 activ: inactive; TMEM16A inh: inactive; CHT inh: -5.6; CHT block conf: inactive; HEK293 CHT ctr: inactive

Results for COc1ccc(-c2nc(C=O)cs2)cc1 ?
CHT PAM: inactive; ANO1 activ: inactive; TMEM16A inh: inactive; CHT inh: -5.5; CHT block conf: 23%; HEK293 CHT ctr: inactive

What do the screens show for `O=C(NNC(=S)Nc1ccc(Br)cc1)c1ccc(N2CCOCC2)c([N+](=O)[O-])c1`?
CHT PAM: inactive; ANO1 activ: inactive; TMEM16A inh: inactive; CHT inh: inactive

Results for CCCCc1cc(-c2n[nH]c(=S)o2)c2ccccc2n1 ?
CHT PAM: inactive; ANO1 activ: inactive; TMEM16A inh: inactive; CHT inh: -8.4; CHT block conf: 67%; HEK293 CHT ctr: inactive

How did CCOC(=O)c1sc(NC(=O)CCN2CCN(C)CC2)c(C(=O)OCC)c1C do in these assays?
CHT PAM: inactive; ANO1 activ: inactive; TMEM16A inh: inactive; CHT inh: -5.3; CHT block conf: 47%; HEK293 CHT ctr: inactive

How did CCCCC[C@H](O)/C=C/[C@@H]1[C@@H](C/C=C\CCCC(=O)O)[C@@H](O)C[C@H]1O do in these assays?
CHT PAM: inactive; ANO1 activ: inactive; TMEM16A inh: inactive; CHT inh: -5.9; CHT block conf: 33%; HEK293 CHT ctr: inactive

How did Cc1c(N=Nc2ccc(O)cc2)c(=O)n(-c2ccccc2)n1C do in these assays?
CHT PAM: inactive; ANO1 activ: inactive; TMEM16A inh: inactive; CHT inh: inactive

How did COc1ccc(C)cc1Nc1nc(N)c2ccccc2n1 do in these assays?
CHT PAM: inactive; ANO1 activ: inactive; TMEM16A inh: inactive; CHT inh: -13; CHT block conf: 41%; HEK293 CHT ctr: inactive

What do the screens show for `O=[N+]([O-])c1cc(Br)cc(C=Nc2ccc3c(c2)OCO3)c1O`?
CHT PAM: inactive; ANO1 activ: inactive; TMEM16A inh: inactive; CHT inh: -8; CHT block conf: 32%; HEK293 CHT ctr: inactive

How did Cc1ccsc1C1C(C#N)=C(N)N(N(C)C)C2=C1C(=O)CC(C)(C)C2 (stereo not given) do in these assays?
CHT PAM: inactive; ANO1 activ: inactive; TMEM16A inh: inactive; CHT inh: inactive

How did Fc1ccc(Cn2cnc3ccccc32)cc1 do in these assays?
CHT PAM: inactive; ANO1 activ: inactive; TMEM16A inh: inactive; CHT inh: inactive

Results for O=C(O)c1cccc(NS(=O)(=O)c2ccc(C3CCCCC3)cc2)c1 ?
CHT PAM: inactive; ANO1 activ: inactive; TMEM16A inh: inactive; CHT inh: inactive

How did Cc1ccc(S(=O)(=O)Nc2ccccc2F)cc1C(=O)N1CCN(c2ccccc2O)CC1 do in these assays?
ANO1 activ: inactive

What do the screens show for `O=C(Nc1c(C(=O)N2CCC(N3CCCCC3)CC2)oc2ccccc12)c1ccc(F)cc1`?
CHT PAM: inactive; ANO1 activ: inactive; TMEM16A inh: inactive; CHT inh: -13; CHT block conf: 0.9%; HEK293 CHT ctr: inactive

Results for Cc1ccc(Cn2cc(C(=O)c3ccc(F)cc3)c(=O)c3cc4c(cc32)OCCO4)cc1 ?
CHT PAM: inactive; ANO1 activ: inactive; TMEM16A inh: inactive; CHT inh: inactive
